Each structure is given as a SMILES string. Hit rate of the full screen: of about 330,000 compounds, about 1,300 (0.39%) were called active. The sample holds actives, similar compounds and a random draw of the others, so the mix is not that of the screen. Values without a mark were called inactive.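 How the source made its calls: active means inhibition of 50% or more; inactive means inhibition below 50%.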

This assay is described as follows: blockers of yeast NLRP3/ASC/caspase-1 reporter – luminescence, uHTS, primary screen (AID 2825).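 Further: plate controls were induced DMSO wells for no effect and uninduced yeast grown without galactose for full effect.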 As to conditions: Yeast reconstituted NLRP3/ASC/caspase-1, beta-gal luminescence, 24 h; at 10 µM; hits give high values.
As a reminder, the inhibition is the drop in the measured response relative to a control, in per cent. On to `Cc1ccc2c(c1)=C/C(=C\c1c(O)[nH]c(=O)[nH]c1=O)C(=O)N=2`, for which the inhibition was 8.15%.

Regarding `C[C@]12CC[C@H](O)CC1=C([N+](=O)[O-])CC1C2CC[C@@]2(C)C1CC[C@@H]2O` (stereo not given in full), the inhibition is 21.9%.

For `CCCCCCCCCCCCn1ccc(=N)cc1`, the inhibition was 74.5% (active).

For `C[C@]12CCC3C(CC[C@H]4C[C@@H](O)CC[C@]34C)C1C[C@@H](O)[C@H]2O` (stereo not given in full), the inhibition is 50.2% (active).

For the compound `COC(=O)C1=C(c2ccc3ccccc3c2)C[C@@H]2CC[C@H]1N2C(=O)NCCO`, the inhibition was -5.73%.

`CNC(=S)N/N=C1\C2CN3CCN(C2)CC1(c1ccccc1)C3`: the inhibition was 2.33%.

`N=c1ccccn1Cc1ccccc1`: the inhibition was 1.04%.

Turning to `Cc1cc(OCc2cc(C(=O)O)oc2C)c2c3c(c(=O)oc2c1)CCCC3`, the inhibition was 13.3%.

As for `O=c1c2ccccc2nc(-c2ccccc2)n1-c1ccccn1`, the inhibition was -1.57%.

In the case of `Cc1ccc(-c2nc3ccccc3c(=O)n2-c2ccc(Br)cn2)cc1`, the inhibition was 54.6% (active).

Regarding `O=c1c2ccccc2nc(-c2ccco2)n1-c1ccc(Br)cn1`, the inhibition was 15.6%.

Regarding `C[N+]1(C)CCOC(O)(c2ccc(-c3ccc(C4(O)C[N+](C)(C)CCO4)cc3)cc2)C1` (stereo not given), the inhibition was 5.92%.

Take `Cc1cc2ccccn2c1C(C[N+](=O)[O-])c1c(F)cccc1Cl` (stereo not given): the inhibition was 58.8% (active).

For the compound `c1cc2c(cc1[C@H]1OC[C@H]3[C@@H]1CO[C@@H]3c1ccc3c(c1)OCO3)OCO2`, the inhibition was 15.5%.

As to `c1cc2c(cc1C1OCC3C(c4ccc5c(c4)OCO5)OCC13)OCO2` (stereo not given), the inhibition was 16.8%.

Regarding `C[C@]12CCC3C(CC[C@H]4C[C@@H](O)CC[C@]34C)C1CC[C@@H]2O` (stereo not given in full), the inhibition is 63.7% (active).

For the compound `CN(C)CC1CCCCC1=O` (stereo not given), the inhibition was 16.4%.

In the case of `COCCNC(=O)CN1C2CCC1CC(O)(c1cccnc1)C2` (stereo not given), the inhibition was 21.8%.

For the compound `NCCc1ccc(S(=O)(=O)F)cc1`, the inhibition is 13.1%.

Turning to `Cc1nc2nc(C)c(CCC(=O)N3CCC4(CC3)OCCO4)c(C)n2n1`, the inhibition is 11.1%.

On to `CCN1CCN(c2nc3c(c(=O)[nH]2)CCC3)CC1`, for which the inhibition is 9.34%.

With `O=C1/C(=C\c2ccc3c(c2)OCO3)N2CCC1CC2`, the inhibition was 50.3% (active).

Turning to `CN(C)P(=S)(Nc1ccccc1)C(Cl)(Cl)Cl` (stereo not given), the inhibition is 24.4%.

Take `COC(=O)C(O)(c1ccc(NC(=O)c2ccco2)c(OC)c1)C(F)(F)F` (stereo not given): the inhibition is 6.52%.

Turning to `O=C(C1CC(=O)N(C2CCCC2)C1)N1CCC2(CC1)OCCO2` (stereo not given), the inhibition was 25.3%.

As to `CSC1=NP(=S)(SC)N(C)c2nc3n(c21)CCC3` (stereo not given), the inhibition is 14.6%.

Consider `CC1=C2C(=O)C3C(CC=C4CC(OC5OC(O)C(O)C(O)C5CO)CCC43C)C2CCC12OC1CC(C)CNC1C2C` (stereo not given), for which the inhibition was 32.4%.

As to `C[C@]12CC[C@H](O)C[C@H]1CC[C@@H]1C2CC[C@]2(C)[C@@H](C3=CC(=O)OC3)[C@@H](O)C[C@]12O` (stereo not given in full), the inhibition was 8.26%.

For the compound `C/C=C/CC1(CC)C(=O)NC(=S)NC1=O`, the inhibition is 0.922%.

Regarding `COc1ccc2[nH]c3c(c2c1)CCN[C@H]3C`, the inhibition was 10%.

The record behind these values is PubChem BioAssay AID2825 (Sanford-Burnham Center for Chemical Genomics, 2010).
